Assay outcomes (PubChem)
Hits are enriched below; roughly 11% of the tested compounds scored in any of these assays.
SW480 rereplic – DNA re-replication induction in SW480 cells; SW480 DNA re-replication, Hoechst DNA content imaging, 48 h; Potency, µM (top dose mostly 46.1 µM), most hits filed as activators; actives 1.8% (n = 340,000); AID 624297; note: nearly all actives have a fitted effect of over 55% in size
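Treated cells incubate 48 hr (37 C, 5% CO2), are stained 40 min with Hoechst, and nuclear fluorescence is enumerated; a rise in nuclei with high DNA signal marks re-replication.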
IL-1B inflam inh – inhibitors of inflammasome signaling (IL-1 beta secretion). THP-1 LPS/ATP IL-1B secretion, AlphaLISA, 16 h; hits give low values. activity change, % at 57.5 µM. actives 4.7% (n = 360,000); in the data active = activity change below about -50%; inconclusive = mostly about -30% to -49%
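THP-1 cells pretreated 1 hr with compounds (up to 57.5 uM final), then stimulated with LPS (250 ng/mL final) plus ATP (1.25 mM final); secreted IL-1B measured by AlphaLISA after 16 hr, decreased signal indicating inhibition.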
MCF10A rereplic – inducers of DNA re-replication in MCF 10A breast cells. actives 2.9% (n = 350,000). MCF 10A DNA re-replication, Hoechst nuclear intensity, 48 h. Potency, µM (titrated, usually from 46.1 µM), usual class: activators. AID 624296; note: nearly all actives have a fitted effect of over 50% in size
Gal4-VP16 FLuc – Gal4-VP16 reporter inhibition counter-screen; Drosophila S2 Gal4-VP16 UAS-luciferase, luminescence, 20 h; Potency, µM (series often up to 53.6 µM), hits mostly inhibitors; actives 3.5% (n = 310,000);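 note: Gal4-VP16 expression switched on by copper sulfate through the metallothionein promoter; nearly all actives have a fitted effect of over 50% in size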
RORg inh – ROR gamma (mouse) transcription inhibition; AID 2551; actives 5.4% (n = 310,000); P51450; Drosophila S2 Gal4-RORgamma UAS-luciferase reporter, 20 h; Potency, µM (top dose mostly 53.6 µM), actives largely listed as inhibitors; note: nearly all actives have a fitted effect of over 60% in size
Target sequence (P51450 whole entry, looked up, the tested form may be a part): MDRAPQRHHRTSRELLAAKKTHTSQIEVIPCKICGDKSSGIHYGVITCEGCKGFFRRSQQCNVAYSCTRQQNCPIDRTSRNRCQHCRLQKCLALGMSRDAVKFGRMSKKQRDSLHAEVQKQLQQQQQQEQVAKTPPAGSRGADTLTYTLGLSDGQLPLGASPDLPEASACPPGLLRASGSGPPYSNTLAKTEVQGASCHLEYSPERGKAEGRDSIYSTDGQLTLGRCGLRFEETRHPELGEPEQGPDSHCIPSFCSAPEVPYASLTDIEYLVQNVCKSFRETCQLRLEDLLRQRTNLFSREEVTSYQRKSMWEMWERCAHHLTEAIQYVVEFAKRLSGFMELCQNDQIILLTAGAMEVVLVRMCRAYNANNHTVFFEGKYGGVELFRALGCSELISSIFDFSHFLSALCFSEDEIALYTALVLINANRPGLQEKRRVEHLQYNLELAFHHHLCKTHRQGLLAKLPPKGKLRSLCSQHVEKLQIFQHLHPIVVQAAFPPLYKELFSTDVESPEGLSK
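Schneider cells (Drosophila), stable Gal4 DBD–ROR gamma + UAS-luc; 1 hr cmpd preincubation; Cu2+ induction 700 uM final; 20 hr ambient; luminescence.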
Of the large screens only hits and unclear results are named; the others gave an inactive call. Unless noted, calls come from the whole dose curve; as a rule, active = well fitted curve in the direction sought with a large enough effect; inconclusive = small, poorly fitted or top-dose-only effect, or another doubt; inactive = no such curve, though single readings can be large; an effect the other way counts as inactive or inconclusive.

S=c1[nH]nc(-c2ccc(Cl)cc2Cl)n1Cc1ccccc1	Gal4-VP16 FLuc 5.62µM, RORg inh 2.82µM
COc1ccc(C(=O)/C(C#N)=N/Nc2ccc([N+](=O)[O-])cc2)cc1	SW480 rereplic inconclusive, MCF10A rereplic inconclusive, Gal4-VP16 FLuc 3.5µM, RORg inh 5.6µM
CCCc1ccc(/C=C2\C(=O)c3ccccc3C(O)=C2C(=O)OCC)cc1	Gal4-VP16 FLuc inconclusive, RORg inh 11µM (no result: SW480 rereplic, IL-1B inflam inh, MCF10A rereplic)
COc1cc(OC)cc(C(=O)N2CC(=O)Nc3ccccc32)c1	SW480 rereplic 3.26µM, MCF10A rereplic 1.46µM
CCOC(=O)c1ccc(NC(=S)NCCc2ccccc2F)cc1	Gal4-VP16 FLuc inconclusive, RORg inh 3.55µM
CCCn1c(=O)c(C(=O)NCCc2ccccc2)c(O)c2ccccc21	Gal4-VP16 FLuc inconclusive
Oc1ccc(C[C@H]2CNCCN2CCc2cccc(F)c2)cc1	none (no result: Gal4-VP16 FLuc, RORg inh)
COc1cccc(CN(C)C(=O)c2cc(COc3ccc4ncccc4c3)on2)c1	MCF10A rereplic inconclusive, Gal4-VP16 FLuc 6.31µM, RORg inh inconclusive
CCCc1[nH]nc2c1C(c1ccc(OCCN3CCOCC3)c(OCC)c1)C(C#N)=C(N)O2 (stereo not given)	none
C(=Cc1c[nH]c2ccccc12)c1ccc2ccccc2n1	SW480 rereplic inconclusive, MCF10A rereplic 0.92µM (no result: Gal4-VP16 FLuc, RORg inh)
C(=N\Nc1ncnc2sc3c(c12)CCC3)/c1ccncc1	SW480 rereplic inconclusive, Gal4-VP16 FLuc 20µM, RORg inh 10µM
COC(=O)c1c(C(=O)OC)c2c(-c3ccccc3)cc3cccc1n32	none (no result: SW480 rereplic, MCF10A rereplic, Gal4-VP16 FLuc, RORg inh)
Clc1ccccc1-c1nc(Nc2ccncc2)c2ccccc2n1	RORg inh 11µM (no result: SW480 rereplic, IL-1B inflam inh, MCF10A rereplic)
O=CNc1c(Br)cc2c(c1Br)Cc1cc(Br)ccc1-2	none (no result: Gal4-VP16 FLuc, RORg inh)
O=C(c1ccco1)N1CCN(C(=S)Nc2ccc(Br)cc2Cl)CC1	IL-1B inflam inh inconclusive, MCF10A rereplic inconclusive
O=C1CC(c2ccccc2)CC2=C1C=Nc1ccccc1N2 (stereo not given)	SW480 rereplic 14.6µM, IL-1B inflam inh -97.5, MCF10A rereplic 18.4µM
CN=C1NN=C(c2cc(C)n(-c3c(C)n(C)n(-c4ccccc4)c3=O)c2C)CS1	Gal4-VP16 FLuc inconclusive, RORg inh inconclusive
COc1ccc(N2CCN(C(=O)CCN3C(=S)NC(C)(C)CC3C)CC2)cc1 (stereo not given)	RORg inh 11µM
CSC1=NC(=O)/C(=C/c2ccc(SC)cc2)S1	IL-1B inflam inh inconclusive
C=CCn1c(-c2cccc(Cl)c2)n[nH]c1=S	Gal4-VP16 FLuc 7.08µM, RORg inh 3.98µM
COc1ccc(N2CCN(C(=O)c3oc4ccccc4c3NC(=O)CCc3cc(OC)no3)CC2)cc1	none
COc1ccc(NS(=O)(=O)c2cccc(NC(=O)COc3ccc(OC)cc3)c2)cc1	none
O=C(NC(=S)Nc1ccc(Oc2ccccc2)cc1)c1ccc(Cl)cc1	IL-1B inflam inh -54, Gal4-VP16 FLuc inconclusive, RORg inh 8.9µM
OC[C@H]1OC(O)[C@@H](O)[C@@H](O)[C@H]1O (stereo not given in full)	none (no result: SW480 rereplic, IL-1B inflam inh, MCF10A rereplic)
CCCCn1c2ccc(C)cc2c2nnc(SCCN3CCCCC3)nc21	SW480 rereplic inconclusive, IL-1B inflam inh -78.4
CC1CC(C)(C)NC(=S)N1CCCC(=O)N1CCN(c2ccc(F)cc2)CC1 (stereo not given)	RORg inh 10µM
C[C@@]12C=CC(=O)C=C1CCC1C3CC(O)[C@@](O)(C(=O)CO)[C@]3(C)CC(O)[C@]12F (stereo not given in full)	none (no result: IL-1B inflam inh)
CC1=C(C#N)c2nc(N)c(C#N)c(C)c2/C1=C\c1ccc(-c2ccccc2C(=O)O)o1	IL-1B inflam inh -88
COc1ccc(NCC(=O)n2c(C)c(C)c3ccccc32)cc1	SW480 rereplic inconclusive, MCF10A rereplic 18µM
CCCn1c(-c2ccc(F)cc2)nc2c(NC3CCN(Cc4ccccc4)CC3)nc(C)nc21	RORg inh inconclusive (no result: SW480 rereplic, IL-1B inflam inh, MCF10A rereplic)
CCCCC(=O)NCc1ccc2c(c1)cc(C)n2C	none
COC(=O)/C=C1/SC(=NC(=O)c2ccc(Cl)cc2)NC1=O	none (no result: Gal4-VP16 FLuc, RORg inh)
COc1ccc(NC(=S)NC(=O)Cc2ccccc2)c(OC)c1	Gal4-VP16 FLuc 11µM, RORg inh 14µM
O=C(CC[C@H]1O[C@@H](n2cnc3c(NC(=O)c4ccccc4)ncnc32)[C@H](O)[C@@H]1O)NCc1cccc2ccccc12	none (no result: SW480 rereplic, MCF10A rereplic, Gal4-VP16 FLuc, RORg inh)
CCNC(=S)NCc1ccc2[nH]c(C)cc2c1	RORg inh inconclusive
Cc1cccc(Nc2nc(N)c([N+](=O)[O-])c(N3CC(C)OC(C)C3)n2)c1 (stereo not given)	IL-1B inflam inh inconclusive
COc1cccc(-c2cc(C(=O)Nc3cc(OC)c(OC)c(OC)c3)no2)c1	SW480 rereplic inconclusive, MCF10A rereplic 3.7µM
S=C1NCN(Cc2ccco2)CN1CCc1ccccc1	Gal4-VP16 FLuc 11.2µM, RORg inh 2.24µM
NNC(=O)c1sc(-c2ccc(Cl)cc2)cc1N	SW480 rereplic inconclusive, IL-1B inflam inh -77.6, MCF10A rereplic inconclusive, Gal4-VP16 FLuc inconclusive
COc1ccc(CCNCC(O)COc2ccc(Cl)cc2)cc1OC (stereo not given)	IL-1B inflam inh inconclusive
CCN(CC)CCCNc1nc(SC)nc2sc3c(c12)CCN(C)C3	none (no result: SW480 rereplic, IL-1B inflam inh, MCF10A rereplic)
CCOC(=O)c1cc2ccc(OC(=O)c3ccco3)cc2oc1=O	MCF10A rereplic 3.3µM
COC(=O)[C@]1(Sc2ccc(C)cc2)CC(=O)N[C@@H]1c1ccccc1	none (no result: SW480 rereplic, MCF10A rereplic, Gal4-VP16 FLuc, RORg inh)
CCCCC1CC2=C(C(=O)OC(C)(C)O2)C(c2ccc(F)cc2)O1 (stereo not given)	none (no result: SW480 rereplic, MCF10A rereplic, Gal4-VP16 FLuc, RORg inh)
Cc1ccccc1N=C(c1ccccc1)C1C(=O)c2ccccc2C1=O	none (no result: SW480 rereplic, MCF10A rereplic, Gal4-VP16 FLuc, RORg inh)
Cc1cccc(CSC2=NCCN2C(=O)c2ccc(S(=O)(=O)N(C)C)cc2)c1	SW480 rereplic 29µM
O=C(NN1C(=O)NC2(CCCCC2)C1=O)c1cccs1	none (no result: Gal4-VP16 FLuc, RORg inh)
C=C(C(=O)c1ccccc1)C(NC(C)(C)C)c1ccccc1 (stereo not given)	SW480 rereplic 2.9µM, IL-1B inflam inh -101, MCF10A rereplic 1.8µM (no result: Gal4-VP16 FLuc, RORg inh)
CCCn1nc(C(=O)N2CC(=O)Nc3ccccc32)c2ccccc2c1=O	SW480 rereplic 14.6µM, MCF10A rereplic 14.6µM
COC(=O)[C@@]12CCCCN1[C@H](c1ccc(-c3ccc(C(C)=O)cc3)c(OC)c1)[C@@H]1C(=O)N(C)C(=O)[C@@H]12	none (no result: Gal4-VP16 FLuc, RORg inh)
CCN(CC)C(=S)NC(=O)C12CC3CC(CC(C3)C1)C2	Gal4-VP16 FLuc 5µM, RORg inh 2.5µM
Cc1c(C(=O)NC(C)c2ccccn2)oc2c(Cl)cccc12 (stereo not given)	none (no result: Gal4-VP16 FLuc, RORg inh)
